Consider 40 molecules from PubChem BioAssay (Tox21).

Structures are written as SMILES. Records with an inconclusive call do not appear. Active and inactive are the calls of the source. The call rests on the fitted dose curve.

The test is described as follows: qHTS assay to identify small molecule agonists of the NFkB signaling pathway - cell viability counter screen (AID 1159515). Further: nearly all actives have a fitted effect of over 55% in size. The following applies: NFkB-bla ME-180 viability, CellTiter-Glo luminescence, 5 h; series mostly up to 61 µM. From the text: National Center for Advancing Translational Sciences [NCATS]
NIH Chemical Genomics Center [NCGC]
U.S. Environmental Protection Agency [EPA]
National Institutes of Environmental Health Sciences [NIEHS]
National Toxicology Program [NTP]
U.S. Food and Drug Administration [FDA]
Transcription factors and their stimulated target gene expression play pivotal roles across many cellular processes including responses to environmental stimuli. Proper regulation of associated pathways is critical to maintain cell health and function. Constitutive activation of transcription factor pathways has been implicated in tumors as it may block cellular functions such as apoptosis and lead to invasion and metastasis. One important transcription factor that stimulates gene expression in response to cytokines, UV radiation, and other stimuli is nuclear factor-kappa B (NFkB). To measure activation of the NFkB pathway, the CellSensor NFkB-bla ME-180 cell line (Life Technologies, Carlsbad, CA) that stably expresses beta-lactamase reporter gene under the regulation of a NF-kB response element was used. This assay allows measurement of the NFkB pathway activity induced by compounds in a ME-180 cell line. This system quantitates NF-kB activity using a FRET-based assay system where beta-lactamase expression disrupts FRET, allowing for fluorescent measurement of activity. This cell line has been used to screen the Tox21 10K compound library and to identify compounds that induce the NFkB pathway activity. The cytotoxicity of the Tox21 compound library against the NFkB-bla ME-180 cell line was tested in parallel by measuring cell viability using the CellTiter-Glo assay in the same wells.
Tox21 Assay Protocol Summary:
NFkB-bla ME-180 cells were dispensed at 2,000 cells/6 uL of assay medium per well into black wall/clear-bottom 1536-well plates using a Multidrop Combi (ThermoFisher Scientific, Waltham, MA) dispenser. After the assay plates were incubated at 37 C and 5% CO2 for an overnight, 23 nL of compounds dissolved in DMSO, positive controls or DMSO only was transferred to the assay plate by a Pintool station (Kalypsys, San Diego, CA). The assay plates were incubated at 37 C and 5% CO2 for 5 hr. One uL of LiveBLAzer B/G FRET substrate (Life Technologies) was added using a Flying Reagent Dispenser (Aurora Discovery, San Diego, CA) and the plates were incubated at room temperature for 1.5 hr. Fluorescence intensity (405 nm excitation, 460 nm and 530 nm emissions) was measured using an Envision plate reader (PerkinElmer, Shelton, CT). For cytotoxicity, 3 ul/well of CellTiter-Glo reagent was added into the assay plates using an FRD. After 30 min incubation at room temperature, the luminescence intensity was measured using a ViewLux plate reader (PerkinElmer).
A general note: Quantitative high-throughput screening tests each substance at several concentrations.
Regarding `CCOC(=O)C(Cl)Cc1cc(-n2nc(C)n(C(F)F)c2=O)c(F)cc1Cl` (stereo not given), the molecule was classed as inactive. With `CCOC(=O)c1ncn2c1CN(C)C(=O)c1c(I)cccc1-2`, the outcome was inactive. Consider `ClCC1CO1` (stereo not given), for which the molecule was called inactive. Regarding `CCNc1nc(NCC)nc(SC)n1`, the molecule was classed as inactive. The value for `Cc1ccc(S(=O)(=O)N[C@@H](CCCCN)C(=O)CCl)cc1` was “inactive”; that for `Clc1ccc(C(Cl)(Cl)Cl)cn1` was “inactive”; that for `CN=CNc1ccc(C)cc1C` was “inactive”. As for `CCN(CCO)CCn1c(Cc2ccccc2)nc2c1c(=O)n(C)c(=O)n2C`, the molecule was called inactive. The value for `O=C1CC(=O)NC(=O)N1` was “inactive”. As for `CCCCCCCCBr`, the entry is “inactive”; as for `CC(C)(C1CCC(O)CC1)C1CCC(O)CC1` (stereo not given), “inactive”. As for `O=c1[nH]oc2c1CCNC2`, the entry is “inactive”; as for `CCC(CC)(CNC(=O)CCCO)c1cccc(OC)c1`, “inactive”. For the molecule `NCC1(CC(=O)O)CCCCC1`, the call was inactive. The value for `NC(=O)OCCCc1ccccc1` was “inactive”; that for `CN(C)CCc1c[nH]c2cccc(OP(=O)(O)O)c12` was “inactive”. Take `CCOC1Oc2ccc(OS(C)(=O)=O)cc2C1(C)C` (stereo not given): the outcome was inactive. Turning to `O=c1[nH]c2ccccc2n1C1CCNCC1`, the molecule was called inactive. `CC(C)c1ccc(O)cc1`: the result was inactive. As for `NC1(c2ccccc2)CCCCC1`, the result was inactive.

On to `CCSC(=O)Cl`, for which the outcome was inactive. Take `COC(=O)c1ccccc1CS(=O)(=O)NC(=O)Nc1nc(OC)cc(OC)n1`: the molecule was called inactive. The value for `CN(C)C(=O)Oc1cc(OC(=O)N(C)C)cc(C(O)CNC(C)(C)C)c1` (stereo not given) was “inactive”; that for `CC(C)(C)C(=O)C(Cl)Cl` was “inactive”; that for `Oc1ccc(Cc2ccc(O)cc2)cc1` was “inactive”.

For the molecule `CCN[C@@H](C)Cc1ccccc1`, the call was inactive. For the molecule `CCC(C)C(C)(COC(N)=O)COC(N)=O` (stereo not given), the result was inactive. The value for `CC(=O)OCC1=C(C(=O)O)N2C(=O)[C@@H](N)[C@H]2SC1` was “inactive”; that for `N[C@@H]1C[C@H]1c1ccccc1` was “inactive”. Regarding `CCCC[N+](=O)[O-]`, the result was inactive. As for `O=S1(=O)OCCO1`, the entry is “inactive”; as for `CNC(=O)Oc1ccccc1C(C)C`, “inactive”; as for `C=C(C)[C@H]1CN[C@H](C(=O)O)[C@H]1CC(=O)O`, “inactive”. As for `N=C(N)[Se]`, the entry is “inactive”. Regarding `CCCOc1nn(C(=O)NS(=O)(=O)c2ccccc2C(=O)OC)c(=O)n1C`, the outcome was inactive. The value for `COC1=CC(=O)O[C@@H](/C=C/c2ccccc2)C1` was “inactive”; that for `C[C@H](CN1CCOCC1)C(C(=O)N1CCCC1)(c1ccccc1)c1ccccc1` was “inactive”; that for `COC(=O)c1ccc(CBr)cc1` was “inactive”. The value for `Cc1ccc2cc(C)ccc2c1` was “inactive”; that for `CN1COCN(Cc2cnc(Cl)s2)/C1=N\[N+](=O)[O-]` was “inactive”.
